{"source": "PubChem BioAssay (NCI)", "note": "Values joined by “and” are separate entries in the source; they are usually repeats but may differ in a detail not shown here. Equal values may be shown once. The panel holds about 83,000 compounds, 20% with a hit somewhere; the sample as a whole holds those more often.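 Single-concentration screen, 48 h exposure, 96-well plates. Endpoint: percent growth. Below 10 = active.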 A number with no mark means an inactive call. Active and inactive are the calls of the source."}
{"tested_on": "MDA-MB-468 breast", "experiment": "NCI-60 one-dose screen, 48 h (100 = growth as untreated, 0 = no growth, -100 = all killed)", "conditions": "10 µM unless noted"}
{"smiles": "O=C(/C=C/c1ccc([N+](=O)[O-])cc1)c1ccccc1", "growth": "110%"}
{"smiles": "S=c1nc(-c2ccccc2)oc(=NC2CCCCC2)n1C1CCCCC1", "growth": "-42.1% (active)"}
{"smiles": "O=C1NCCc2c1noc2-c1ccccc1", "growth": "99.2%"}
{"smiles": "CC1(C)CC[C@]23CC[C@]4(C)[C@H](CC[C@@H]5[C@@]6(C)CCNCC(C)(C)[C@@H]6CC[C@]54C)[C@H]2[C@H]1OC3", "growth": "65.4%"}
{"smiles": "CCCOS(=O)(=O)c1ccccc1", "growth": "108%"}
{"smiles": "COc1ccc(-c2cn3c(C(=O)Nc4ccccc4Cl)c(-c4ccccc4)c4c3n2CCCC4)cc1", "growth": "84.1%"}
{"smiles": "Cc1cc(Nc2ccc(C(=O)N3CCCC3)cc2)nc(NCCCNc2ccnc3cc(Cl)ccc23)n1", "growth": "40%"}
{"smiles": "CC1Cc2c(Cl)ncnc2N(C)c2ccc(F)cc21", "note": "(stereo not given)", "growth": "64.5%"}
{"smiles": "CCCCn1c(=O)[nH]c(N)c([C@@H]2c3c([nH]c(=O)n(CCCC)c3=O)Oc3ccc4ccccc4c32)c1=O", "growth": "113%"}
{"smiles": "CC(C)(C)c1cc(C=O)cc(C(C)(C)C)c1O", "growth": "94.9%"}
{"smiles": "O=C(NOCCO)c1cc(CN2OCCCC2=O)c(F)c(F)c1Nc1ccc(I)cc1F", "growth": "114%"}
{"smiles": "CCCCCCC/C(=N\\N=C(N)N)c1ccc(O)cc1", "growth": "-79.7% (active)"}
{"smiles": "CC(=O)Oc1ccc(C2=Cc3ccc(OC(C)=O)cc3OC2C)cc1", "note": "(stereo not given)", "growth": "56.5%"}
{"smiles": "C=C1CCC2C3(C)COC(c4cccc(Cl)c4)OC3CCC2(C)C1/C=C/C1=CCOC1=O", "note": "(stereo not given)", "growth": "43.6%"}
{"smiles": "OCCN1CCN(CCO)CC1", "growth": "107% and 103% and 105%"}
{"smiles": "O=C(NOC(=O)c1ccccc1)c1ccccc1", "growth": "105%"}
{"smiles": "Fc1ccc(/C=C/c2cc(/C=C/c3ccc(F)cc3)n(-c3cc(F)cc(F)c3)n2)cc1", "growth": "108%"}
{"smiles": "CCCSc1nc2ccc(C)cc2cc1/C=[N+](\\[O-])c1ccccc1", "growth": "88.4%"}
{"smiles": "COc1cc(/C=C\\c2cc(/C=C\\c3ccc(O)c(OC)c3)n(C(=O)Nc3ccc(C(F)(F)F)cc3)n2)ccc1O", "growth": "43.8%"}
{"smiles": "CC(C)c1cc(C(C)C)c(S(=O)(=O)Oc2ccc(NC(=O)c3ccc(Cl)cc3)cc2)c(C(C)C)c1", "growth": "8.01% (active)"}
{"smiles": "CCCc1c(C)c2sc(=O)[nH]c2[nH]c1=O", "growth": "99.4%"}
{"smiles": "CCS(=O)(=O)c1ncnc2nc[nH]c12", "growth": "105%"}
{"smiles": "COc1ccc(C2CC(c3cccc(Nc4ccnc5cc(Cl)ccc45)c3)=NN2c2ccc(Cl)cc2)cc1", "note": "(stereo not given)", "growth": "64%"}
{"smiles": "S=C(N/N=C/c1cc(Cl)cc(Cl)c1)NC12CC3CC(CC(C3)C1)C2", "growth": "104%"}
{"smiles": "CCCCCn1sc(=O)n(Cc2ccc(CNC(=O)OCc3ccc4c(Cl)cc(Cl)c(O)c4n3)cc2)c1=O", "growth": "59.8%"}
{"smiles": "COc1cc(-c2nn(-c3ccc(NC(=O)c4ccc(Cl)c(C(F)(F)F)c4)cc3)cc2-c2ccncc2)ccc1Cl", "growth": "26%"}
{"smiles": "COc1cc(C(=O)/C=C/c2c(-c3cccs3)nc3ccccn23)cc(OC)c1OC", "growth": "-30.4% (active)"}
{"smiles": "O=C1NC(c2ccc(Cl)c(Cl)c2)=C/C1=C\\c1ccccc1", "growth": "63.3%"}
{"smiles": "ClCc1cccc2c(CCl)cccc12", "growth": "-18.3% (active)"}
{"smiles": "NCCOc1ncccc1/C=C1\\c2ccccc2-c2ccc([N+](=O)[O-])cc21", "growth": "-39.2% (active)"}
{"smiles": "CCCCn1c(=O)c(-c2cc(-c3ccc(Cl)cc3)nc(-c3ccc(Cl)cc3)c2)cc2cc(C)ccc21", "growth": "102%"}
{"smiles": "O=C1NC(=O)/C(=C/c2c(-c3ccccc3)nc3sc(COc4ccccc4)nn23)S1", "growth": "98.9%"}
{"smiles": "COc1cc(-c2nc(SCCC(C)C)nc(Nc3ccccc3Cl)c2C#N)cc(OC)c1OC", "growth": "108%"}
{"smiles": "CC1(CO)CCCC1NCCNC1CCCC1(C)CO", "note": "(stereo not given)", "growth": "104% and 95.5%"}
{"smiles": "N#CC(=Nc1cccc(F)c1)C1=C(O)c2ccccc2C1=O", "growth": "75.2%"}
{"smiles": "N#Cc1ccc(NC(=O)Nc2nc3ccc(OC(F)(F)F)cc3s2)cc1", "growth": "-2.64% (active)"}
{"smiles": "COc1ccc(-c2cc(/C=C/C(=O)c3ccc(N)cc3)[nH]n2)cc1", "growth": "4.1% (active)"}
{"smiles": "Cn1cc(-c2nnc(-c3cn(C)c4ncc(Br)cc34)o2)c2ccccc21", "growth": "39.3%"}
{"smiles": "COc1c(N2CC3CCCNC3C2)c(F)cc2c(=O)c(C(=O)N/N=C/c3ccc(N(C)C)cc3)cn(C3CC3)c12", "note": "(stereo not given)", "growth": "79%"}
{"smiles": "CC(=O)[C@H]1CC[C@]2(C)[C@@H]1CC[C@@H]1[C@@]3(C)C/C(=C/c4cccnc4)C(=O)C(C)(C)[C@@H]3CC[C@]12C", "growth": "60.3%"}
